Source: PubChem BioAssay
Rows were chosen to be rich in hits. Some 8.8% of all compounds tested hit in one or more screens of this group.
KB-3-1 tox = kills parental KB-3-1 adenocarcinoma cells; KB-3-1 viability, CellTiter-Glo ATP luminescence, 72 h; Potency, µM (top dose mostly 46.1 µM), usual class: cytotoxic; actives 1.4% (n = 400,000); AID 1347075; also: nearly all actives have a fitted effect of over 60% in size
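Cytotoxicity in the drug-sensitive parental line KB-3-1 was scored as loss of CellTiter-Glo luminescence following 72 h incubation with compound. Values come from curve fitting of normalized concentration-response data.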
KB-V1 cytotox = kills drug-selected multidrug resistant KB-V1 cells; KB-V1 MDR cells viability, CellTiter-Glo, 72 h; Potency, µM (highest dose often 46.1 µM), usual class: cytotoxic; actives 3.4% (n = 400,000); AID 1347076; also: nearly all actives have a fitted effect of over 60% in size
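Potencies derive from concentration-effect curves fitted to normalized luminescence (CellTiter-Glo) of KB-V1 cells treated for 72 h at 37 degrees C in phenol-red-free DMEM containing 10% FBS.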
HT1080 IDH1KD tx = kills HT-1080 cells with IDH1 knockdown. HT-1080 IDH1 knockdown viability, ATP luminescence, 48 h. actives 2% (n = 360,000). Potency, µM (top dose mostly 46.1 µM), usual class: cytotoxic
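In this qHTS, HT-1080 cells depleted of IDH1 are exposed for 48 h at 37 °C to compound titrations. Toxicity is scored from CellTiter-Glo luminescence, with DMSO as full viability and medium alone as none.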
IL1B secr inh = inhibitors of inflammasome signaling (IL-1 beta secretion); THP-1 LPS/ATP IL-1B secretion, AlphaLISA, 16 h; stronger effect = lower value; activity change, % at 57.5 µM; actives 4.7% (n = 360,000); in the data active = activity change below about -50%; inconclusive = mostly about -30% to -49%
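Secreted IL-1B measured by AlphaLISA bead assay after 16 h compound exposure of THP-1 cells; compounds (final up to 57.5 uM) added 1 h before LPS (250 ng/mL) and ATP (1.25 mM) stimulation; lower signal means less secretion.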
HT1080NT lethal = kills 2HG-producing HT-1080-NT fibrosarcoma cells; HT-1080-NT fibrosarcoma viability, CellTiter-Glo ATP luminescence, 48 h; Potency, µM (doses to about 46.1 µM), hits mostly cytotoxic; actives 1.6% (n = 360,000); AID 686970;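 also: NT is the 2HG producing partner of a matched IDH1 knockdown line; nearly all actives have a fitted effect of over 55% in size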
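HT-1080-NT fibrosarcoma cells (2HG-overproducing), 750 cells/well in RPMI with 5% FBS, dosed after 2 h and incubated 48 h at 37C. CellTiter-Glo luminescence normalized to DMSO and no-cell wells; concentration-response curves fitted and classed.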
Hits are given with their value; 0 = inactive; ? = inconclusive; - = no result given; ! = not confirmed by another sample. Unless noted, calls follow the shape of the dose curve; as a rule, active = well fitted curve in the direction sought with a large enough effect; inconclusive = small, poorly fitted or top-dose-only effect, or another doubt; inactive = no such curve, though single readings can be large; an effect the other way counts as inactive or inconclusive.

SMILES	KB-3-1 tox	KB-V1 cytotox	HT1080 IDH1KD tx	IL1B secr inh	HT1080NT lethal
CCCN(CCC)CCCNC(=S)Nc1ccc2nc(N3CCCC3)cc(C)c2c1	0	0	?	?	?
Cc1ccccc1N1CCN(C(=O)C2CCCCC2)CC1	0	0	0	0	0
CCCCS(=O)CC(O)COc1ccc(C(C)(C)C)cc1 (configuration not stated)	0	21µM	?	0	0
O=C(CC1CC1)Nc1ccc2c(c1)[C@H]1C[C@H](CC(=O)N3CCc4ccccc4C3)O[C@@H](CO)[C@H]1O2	0	?	0	0	0
Cc1cc(O)ccc1N=Cc1c(C(F)(F)F)[nH][nH]c1=O	0	?	0	0	0
CCc1ccccc1OCC(=O)Nc1cc(S(=O)(=O)N2CCOCC2)ccc1N1CCCCC1	0	0	0	0	?
C[n+]1c(-c2ccccc2)cc2c(=Cc3ccc([N+](=O)[O-])cc3)c3ccccc3n21	?	?	?	-98	?
Cc1ccc(-c2nnnn2-c2ccc(C)cc2)cc1	0	0	0	0	0
Cc1onc(-c2ccccc2)c1C(=O)Nc1nnc(C(C)C)s1	0	0	0	0	0
CCOC(=O)C1=C(C)N=C2SC(C)C(=O)N2C1c1ccc(C(=O)OC)cc1 (configuration not stated)	0	0	0	0	0
CCOC(=O)/C=C/C(=O)OCC(=O)Nc1c(Cl)cccc1Cl	0	0	0	-54	0
Cc1cc(C)nc(N2CCN(c3nc(-c4ccccc4)nc4c3oc3ccccc34)CC2)n1	0	0	0	0	0
COc1ccccc1CN1CCN(C(=O)c2cccc3ccccc23)CC1	0	0	0	0	0
O=S(=O)(Nc1cc(Sc2ncn[nH]2)c(O)c2ccccc12)c1ccccc1	0	0	4.6µM	-95	2.3µM
CC(=O)N1CCN(CC(=O)Nc2ccc(C)c(S(=O)(=O)N(C)C)c2)CC1	0	0	0	0	0
COc1ccc(CNc2ncnc3nc[nH]c23)cc1OC	0	0	-	-	-
CN(Cc1nc2ccccc2c(=O)[nH]1)C(=O)c1ccc(S(=O)(=O)N(C)C)cc1	0	0	0	0	0
O=C(Nc1nc2cc3c(cc2s1)OCCO3)c1ccco1	?	12µM	?	?	?
COc1ccc(N2CCN(C(=O)c3cccc(NC(=O)c4ccco4)c3)CC2)cc1	0	?	0	0	0
COc1ccccc1-c1cc(NC=O)c2ncc(-c3ccc(S(C)(=O)=O)cc3)n2c1	13µM	16µM	0	?	0
Cc1ccc(NC(=O)c2nc[nH]c2C(=O)NCCCCCNC(=O)OC(C)(C)C)cc1	?	?	0	-61.7	?
COc1ccc(OCC(O)CNC(C)c2ccccc2)cc1 (configuration not stated)	0	0	0	0	0
CCC(c1nc2ccccc2[nH]1)N(CCCn1ccnc1)C(=O)c1ccc(C(F)(F)F)cc1 (configuration not stated)	0	0	0	0	0
Cc1c(C(=O)N(C)Cc2ccccc2)oc2ccc(S(=O)(=O)N3CCCC3)cc12	0	0	0	0	0
Cc1cc(C)c(C)c(OCCNCc2ccccc2)c1	0	?	15µM	-93	?
SMILES	KB-3-1 tox	KB-V1 cytotox	HT1080 IDH1KD tx	IL1B secr inh	HT1080NT lethal
Cn1cnc([N+](=O)[O-])c1S(=O)(=O)Oc1ccccc1	?	?	23.1µM	-93.8	?
CCOc1ccc(-c2nc(C#N)c(N3CCCCCC3)o2)cc1	0	0	0	-61	0
CS(=O)(=O)N(CC(=O)NCCSC1CCCCC1)c1ccc2c(c1)OCO2	0	18.4µM	0	0	0
O=C(O)c1ccc(Nc2nc3ccccc3c3nncn23)cc1	0	0	-	-	-
O=C(NCC1CCCN(Cc2ccc3c(c2)OCCO3)C1)c1ccc2c(c1)OCO2 (configuration not stated)	0	?	0	0	0
CCOc1cc(C2CC(=O)Nc3c2c(=O)nc(SCc2cccc(Cl)c2)n3C)ccc1O (configuration not stated)	0	?	-	-	-
FC(F)(F)c1nnc2c(Sc3ccccn3)nc3ccccc3n12	?	?	?	-66.0	?
COc1ccc(C=CC(=O)c2ccc([N+](=O)[O-])cc2)cc1	0	0	0	0	0
COc1cccc(N2CCN(C(=O)C3CCN(S(=O)(=O)c4ccc5c(c4)CC(C)N5C(C)=O)CC3)CC2)c1 (configuration not stated)	?	0	0	0	0
Cc1ccc(-c2csc(=Nc3cccnc3)n2CCCn2ccnc2)cc1C	16.4µM	7.31µM	0	?	0
COc1ccc(CCNC(=O)C(=O)NCC2CCCO2)cc1 (configuration not stated)	0	0	0	0	0
CC1CCCCN1CC(O)COCCC12CC3CC(CC(C3)C1)C2 (configuration not stated)	16µM	?	?	-61	?
O=C(Nc1cc(C(F)(F)F)ccc1N1CCCC1)C1CC(=O)N(Cc2ccccc2)C1 (configuration not stated)	0	0	0	0	0
C=CCn1c(=N)c(C(=O)NCCCOC)cc2c(=O)n3cccc(C)c3nc21	0	0	0	0	0
CCOC(=O)COc1cccc2c(=O)n(CC(=O)NCCc3ccccc3)ccc12	0	0	0	0	0
CCN(CC)CCCNC(=O)c1ccc2nc(CCc3ccccc3)oc2c1	0	0	-	-	-
O=c1[nH]c(CN2CCN(C/C=C/c3ccccc3)CC2)nc2cc(Cl)ccc12	0	0	0	-72	?
CNC(=O)c1c(NC(=O)c2cc(=O)c3cc(C)c(C)cc3o2)sc2c1CCCC2	0	0	-	-	-
CN1CCN(c2ccc(S(=O)(=O)N3CCCCC3)cc2NC(=O)/C=C/c2ccc(OC(F)F)cc2)CC1	0	?	?	-79.6	?
Cc1cc(=O)[nH]c2sc(C(=O)N3c4ccccc4CC3C)c(N)c12 (configuration not stated)	0	0	0	-60	?
Cn1ncc2c(Nc3ccc(Br)cc3)nc(Nc3ccc(Br)cc3)nc21	0	0	18µM	-101	?
O=C(c1ccc2c(=O)n(CC3CCCO3)c(=S)[nH]c2c1)N1CCN(C(=O)c2ccco2)CC1 (configuration not stated)	-	-	0	-	0
COc1cc2cc(-c3ccc(OC)c(OC)c3C)nc(N)c2cc1OC	?	6.5µM	1.3µM	0	8.2µM
COC(=O)C1=CN(c2ccc(N3CCOCC3)cc2)C(N)=C(C#N)C1c1cccc(F)c1 (configuration not stated)	0	0	0	0	0
COc1ccc(-c2cc(C(=O)N(C)CC(=O)Nc3ccccc3Br)c3ccccc3n2)cc1OC	0	9.2µM	0	0	?
O=C(c1nnsc1S(=O)c1ccc(Cl)cc1)N1CCOCC1 (configuration not stated)	?	13µM	?	-104	13µM
CCOC(=O)c1c(-c2ccc(-c3ccccc3)cc2)csc1NC(=O)CNCCN(C)C	?	?	9.2µM	-104	9.2µM
COc1ccc(-c2nc(C#N)c(NC(C)C)o2)cc1	0	0	0	-50	0
N#Cc1c(Oc2ccc3ccccc3c2)sc(C(=O)c2ccccc2)c1N	?	0	0	-107.0	0
